High-throughput results deposited in PubChem BioAssay by National Center for Advancing Translational Sciences (NCATS).
Compounds with a hit are over-represented: about 3.2% of the library has one in this group of screens.
GBA mod – alters purified human glucocerebrosidase activity. purified enzyme, resorufin glucoside fluorescence (screen aimed at inhibitors), 20 min. Potency, µM. 1.1% of 48,000 active; in the data active = potency below about 15 µM; inconclusive = mostly about 16 µM to 33 µM;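 note: the screen sought inhibitors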
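Compounds titrated against 0.2 nM normal enzyme, 30 uM resorufin beta-D-glucopyranoside substrate, citrate/phosphate buffer with taurocholate and tween-20, pH 5.9. Reaction ran 20 min at room temperature; fluorescence (Ex 548/Em 600) gave AC50.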
Luciferase inh – inhibitors of firefly luciferase; AID 411; purified firefly luciferase, luminescence, 8 min; Potency, µM (series often up to 57.1 µM), for inactives: top-dose activity change, negative = inhibition, actives largely listed as inhibitors; P08659; 2.2% of 72,000 active; active = well fitted inhibition curve with a large enough effect; inconclusive = small, poorly fitted or top-dose-only effect; note: % is set by controls: 0 for no effect and ±100 for the full control effect; nearly all actives have a fitted effect of over 40% in size
Target sequence (P08659 whole entry, looked up): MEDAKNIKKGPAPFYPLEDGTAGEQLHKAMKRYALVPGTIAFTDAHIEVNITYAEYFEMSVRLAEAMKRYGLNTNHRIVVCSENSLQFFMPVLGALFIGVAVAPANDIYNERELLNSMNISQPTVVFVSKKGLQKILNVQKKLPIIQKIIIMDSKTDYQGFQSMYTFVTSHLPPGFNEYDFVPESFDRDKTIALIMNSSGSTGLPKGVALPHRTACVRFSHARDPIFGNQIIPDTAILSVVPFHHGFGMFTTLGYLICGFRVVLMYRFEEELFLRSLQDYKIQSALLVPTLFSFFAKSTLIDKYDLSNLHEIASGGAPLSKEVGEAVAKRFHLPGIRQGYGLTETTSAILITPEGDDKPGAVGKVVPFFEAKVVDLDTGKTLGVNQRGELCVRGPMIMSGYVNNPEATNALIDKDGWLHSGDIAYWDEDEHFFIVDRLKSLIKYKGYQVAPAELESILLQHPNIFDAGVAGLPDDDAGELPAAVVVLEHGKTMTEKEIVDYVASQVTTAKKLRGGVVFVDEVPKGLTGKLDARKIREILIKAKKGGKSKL
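Here, luciferase activity is measured as luminescence following an 8 min room-temperature reaction at 10 uM ATP, pH 7.2. Every library sample is titrated.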
Bst PK mod – alters activity of Bacillus stearothermophilus pyruvate kinase; 1.2% of 51,000 active; Potency, µM; purified pyruvate kinase, luminescence ATP production; ribose 5-phosphate activator present at AC10; AID 361; in the data active = potency below about 11 µM; inconclusive = mostly about 12 µM to 25 µM;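 the screen sought inhibitors and activators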;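 note: scaled between full activation by ribose 5 phosphate and full inhibition by luteolin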
* hit, by the source's call; i = inactive; ? = inconclusive; · = no result given; [ ] = remark or other dose. Potency is the fitted concentration of half-maximal effect.

SMILES	GBA mod	Luciferase inh	Bst PK mod
CN(C)CCCN=c1c2ccccc2n(C)c2[nH]c(=O)n(C)c(=O)c12	·	4%[11.4 µM]	·
CCn1nc(NC(=O)c2ccccn2)c2cc3cc(C)ccc3nc21	>77	7.9µM*	·
Cc1ccn2cc(C(=O)Nc3ccccc3N3CCOCC3)nc2c1	>77	?	·
O=C(Cn1cccc1)Nc1ccc(OC(F)(F)F)cc1	15*	-4%	>57
CCC(=O)Nc1ccc(C(=O)Nc2cccnc2)cc1	6.6*	-6%	>57
CC(=O)Nc1ccc(S(=O)(=O)N2CCN(C(=O)N3CCOCC3)CC2)cc1	>77	0%	3.2*
COCCN(CCOC)S(=O)(=O)c1ccc(C(=O)Nc2nnc(C)o2)cc1	>77	0%	>57
NCCOB(c1ccccc1)c1ccccc1	·	2%	·
Cc1onc(-c2c(F)cccc2Cl)c1C(=O)N[C@H]1C(=O)N2[C@H]1SC(C)(C)[C@H]2C(=O)O	·	1%[25.5 µM]	·
COc1cc(C(=O)Nc2cc(C)c(OCC(=O)N3CCOCC3)c(C)c2)cc(OC)c1OC	·	-1%	·
CC1N(C)c2cc(NC(=O)c3ccco3)ccc2C1(C)C (stereo not given)	·	16µM*	·
O=C(Cn1cnc2ccccc2c1=O)c1ccc2c(c1)OCCO2	>77	13µM*	·
CC(C)C[C@H](NC(=O)[C@@H](O)[C@@H](N)Cc1ccccc1)C(=O)O	·	0%	·
Cn1c(NCc2ccccc2Cl)nc2ccccc21	·	13µM*	·
CSc1cc2c(cc1C(F)(F)F)N(C(=O)Nc1cccnc1)CC2	·	3%	·
Cc1ccc(NC2=Nc3ccccc3CS2)cc1	>77	4µM*	4.1*
COc1cccc(-c2ccc3ncnc(N4CCN(C)CC4)c3c2)c1	·	0%[2.29 µM]	·
CCn1c(SCC(=O)O)nnc1-c1cc2c(C)nn(-c3ccccc3)c2s1	>77	25µM*	i
CCC(=O)Nc1ccc(S(=O)(=O)Nc2cccnc2)cc1	>77	3%	>57
COCCCNc1ncnc2nc[nH]c12	·	6.3µM*	·
C/C(=N\O)c1ccc2c3c([nH]c2c1)CCCC3	·	16µM*	·
CC1CC1C(=O)OCc1cc(=O)n2cc(Br)ccc2n1 (stereo not given)	>77	-27%	i
COc1cccc(Cn2c(=O)cnc3cnc(N4CCN(C)CC4)nc32)c1	·	0%[11.4 µM]	·
O=C(Cc1ccccc1)Nc1ccc(CN2CCOCC2)cc1	>77	-25%	>57
CCNc1ncc2nc(-c3ccc(Cl)cc3)c(=O)n(C[C@H]3CCCO3)c2n1	·	1%[11.4 µM]	·
SMILES	GBA mod	Luciferase inh	Bst PK mod
Cc1cn([C@H]2C=C[C@H](CO)O2)c(=O)[nH]c1=O	·	3%	·
COc1ccc(C(=O)N2CCC3(CCCN(Cc4ccccc4)C3)CC2)cc1	·	1%[11.4 µM]	·
CC(C)NC(=O)N1CCC2(CC1)CCN(C(=O)c1ccco1)CC2	·	0%[11.4 µM]	·
CN(C)c1ncc2nc(CCc3ccccc3)c(=O)n(-c3ccccc3)c2n1	·	0%[11.4 µM]	·
Cc1c(-c2ccc(Cl)cc2)noc1C1CCN(CCc2ccccc2)CC1	·	-1%	·
CN(C)Cc1ccccc1-c1ccc2ncnc(NC3CC3)c2c1	·	-6%[2.29 µM]	·
Cc1cnc(NC(=O)COc2ccccc2Cl)s1	>77	1.3µM*	1.4*
CCNc1ncc2nc(-c3ccccc3)c(=O)n(C)c2n1	·	0%[11.4 µM]	·
CCOC(=O)CNc1ncnc2nc[nH]c12	·	10µM*	·
C/C(=N\O)c1ccc2[nH]ccc2c1	·	-8%[25.5 µM]	>26
COCC(=O)Nc1nc2ccc(C)cc2s1	>77	20µM*	i
COCCn1c(=O)c(C)nc2cnc(Oc3cccc(Cl)c3)nc21	·	1%[11.4 µM]	·
CCCc1cc(C(=O)Nc2cccc(Cl)c2)no1	·	16µM*	·
CN(C)S(=O)(=O)c1cccc(C(=O)Nc2cc(Cl)ccc2O)c1	·	13µM*	i
COc1cccc(-c2noc(-c3cccs3)n2)c1	·	10µM*	?
O=C(COC(=O)c1cccnc1)Nc1cccc(Cl)c1	>77	-3%	>57
CCc1cc2c(=O)c(-c3ccc4c(c3)OCCO4)coc2cc1OC(=O)c1ccco1	>77	-18%	i
c1ccc2c(c1)NC(c1ccncc1)n1c-2nc2ccccc21 (stereo not given)	·	-29%[25.5 µM]	i
CN(c1ccc(O)cc1)c1nc(-c2ccccc2)cs1	i	13µM*	?
C/C(=C\COc1cc(=O)[nH]c2ccccc12)CC[C@@H](O)C(C)(C)O	·	-2%[11.4 µM]	·
C[N+]1(CCC[N+]2(C)C[C@H]3[C@H](C2)[C@H]2C=C[C@@H]3CC2)CCOCC1 (stereo not given in full)	·	0%[11.4 µM]	·
Cn1cccc1C(=O)N1CCC2(CC1)CN(C(=O)Nc1ccccc1)C2	·	0%[11.4 µM]	·
c1cncc(-c2nnc3sc(-c4ccco4)nn23)c1	·	-2%[25.5 µM]	>26
O=C(c1cc(C(F)(F)F)cc(C(F)(F)F)c1)N1CCC2(CCN(Cc3nccs3)CC2)CC1	·	1%[11.4 µM]	·
COc1ccc(-n2c(=O)c(C)nc3cnc(N(C)C)nc32)cc1	·	1%[11.4 µM]	·
SMILES	GBA mod	Luciferase inh	Bst PK mod
O=C(CSc1nnc(SCc2ccc(Cl)cc2)s1)N1CCOCC1	>77	13µM*	·
CCOC(=O)c1ccc(NC(=O)C2CCN(S(=O)(=O)CC)CC2)cc1	i	-1%	>57
C=CCn1cnc2c(c1=O)c1nc3ccccc3nc1n2/N=C/c1cc(OC)c(OC)c(OC)c1	>77	-1%	>57
Cc1nc2nc(-c3cccs3)cn2nc1C	>77	20µM*	·
Cc1ncc(CO)c(CN)c1O	·	0%[11.4 µM]	·
COC(=O)c1ccc(-c2nc(-c3ccc(Br)o3)no2)cc1	·	-7%	·
CN(C)S(=O)(=O)c1cccc(C(=O)NCCc2ccccc2)c1	>77	13µM*	i
COC(=O)c1ccc(CSc2nc(N)cc(N)n2)cc1	>77	-20%	>57
CN(C)Cc1ccccc1-c1cncnc1NC1CC1	·	2%[2.29 µM]	·
CN(c1ccccc1C(=O)Nc1ccc2c(c1)OCCO2)S(C)(=O)=O	>77	2%	>57
CCOc1ccc(N2Cc3ncccc3C2=O)cc1	>77	-29%	11*
CCN1CCc2nc(NC(=O)c3ccc4c(c3)OCCO4)sc2C1	>77	16µM*	·
NC(=O)c1ccsc1NC(=O)CSc1ccccc1F	>77	-6%	>11
Cc1occc1-c1nnc(SCc2cc(=O)n3cc(Br)ccc3n2)n1C	>77	0%	>57
Cc1noc(C)c1COC(=O)c1ccc(-c2nc3ccccc3s2)s1	?	8%	>57
CCOC(=O)CCN1C(=O)[C@H]2[C@H]3[C@H](O)[C@H](O)C/C(=N/OCc4ccccc4)[C@@H]3CC[C@@H]2C1=O	·	-1%[11.4 µM]	·
Cc1noc(NS(=O)(=O)c2cccc3c(N(C)C)cccc23)c1C	·	2%	·
NC1=NC(=Nc2ccccc2)c2ccccc21	10*	-3%	>57
